# Measurements from publication PMC5700166.
# Biological target: T1, GST-Nv-NF-kB (Ser allele) (Nematostella vectensis, UniProt A7UNT2 2-411)
# T1 sequence: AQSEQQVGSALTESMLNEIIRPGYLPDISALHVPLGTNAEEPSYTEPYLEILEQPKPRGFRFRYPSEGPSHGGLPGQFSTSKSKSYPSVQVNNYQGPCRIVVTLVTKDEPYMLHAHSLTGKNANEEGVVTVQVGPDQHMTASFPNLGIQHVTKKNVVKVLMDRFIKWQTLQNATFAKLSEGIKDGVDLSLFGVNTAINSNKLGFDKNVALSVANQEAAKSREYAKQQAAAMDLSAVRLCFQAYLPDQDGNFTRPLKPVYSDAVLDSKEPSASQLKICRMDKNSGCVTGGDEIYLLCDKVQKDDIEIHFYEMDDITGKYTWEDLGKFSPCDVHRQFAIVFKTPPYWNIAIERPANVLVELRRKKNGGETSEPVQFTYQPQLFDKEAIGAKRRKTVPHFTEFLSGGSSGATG
# Test: protein-binding microarray (PBM); PBM: ~300 nM protein, 6 mM HEPES pH 7.8, 80 mM KCl, 0.5 mM EDTA, 0.5 mM EGTA, 6% glycerol, 35 ng/ul poly-dIdC, 1% milk, 1 h, room temperature; Ap Aiptasia and Nv Nematostella (sea anemones) / Co Capsaspora / Aq Amphimedon (sponge) / Dm Drosophila / Hu human; RHD is the Rel homology domain; high values mean tight binding
# Conditions: dsDNA, one strand shown
row,Sequence,binding signal [z-score]
1,CCGATTAACATCAAATGACCCCCTGATGTTAATCGGGTCTTGATTCGCTTGACGCTGCTG,2.69
2,CCGATTAACATCAGGGGTTCCACTGATGTTAATCGGGTCTTGATTCGCTTGACGCTGCTG,1.62
3,CCGATTAACATCAGGAATGTCCCTGATGTTAATCGGGTCTTGATTCGCTTGACGCTGCTG,3.65
4,CCGATTAACATCACGTCCCCCCCTGATGTTAATCGGGTCTTGATTCGCTTGACGCTGCTG,4.17
5,CCGATTAACATCAGGGAGATTTGTGATGTTAATCGGGTCTTGATTCGCTTGACGCTGCTG,3.43
6,CCGATTAACATCAGGAACGCCCCTGATGTTAATCGGGTCTTGATTCGCTTGACGCTGCTG,1.92
7,CCGATTAACATCAGGGAGGGTAATGATGTTAATCGGGTCTTGATTCGCTTGACGCTGCTG,2.16
8,CCGATTAACATCAGGGAGATACCTGATGTTAATCGGGTCTTGATTCGCTTGACGCTGCTG,1.75
9,CCGATTAACATCAAGGATTTCCCTGATGTTAATCGGGTCTTGATTCGCTTGACGCTGCTG,6.13
10,CCGATTAACATCAGGCCTCCCCCTGATGTTAATCGGGTCTTGATTCGCTTGACGCTGCTG,4.46
11,CCGATTAACATCAGATACCCCCCTGATGTTAATCGGGTCTTGATTCGCTTGACGCTGCTG,4.05
12,CCGATTAACATCAGGCGAGTCCCTGATGTTAATCGGGTCTTGATTCGCTTGACGCTGCTG,2.72
13,CCGATTAACATCAAAAATTCCGGTGATGTTAATCGGGTCTTGATTCGCTTGACGCTGCTG,1.4
14,CCGATTAACATCAGGGGGTAATATGATGTTAATCGGGTCTTGATTCGCTTGACGCTGCTG,5.13
15,CCGATTAACATCACCCATCCCCCTGATGTTAATCGGGTCTTGATTCGCTTGACGCTGCTG,4.96
16,CCGATTAACATCAAGGGAAACCCTGATGTTAATCGGGTCTTGATTCGCTTGACGCTGCTG,4.43
17,CCGATTAACATCAGGGATTCACCTGATGTTAATCGGGTCTTGATTCGCTTGACGCTGCTG,4.26
18,CCGATTAACATCAGGTTTTTCCATGATGTTAATCGGGTCTTGATTCGCTTGACGCTGCTG,1.02
19,CCGATTAACATCAGAAATCCCGATGATGTTAATCGGGTCTTGATTCGCTTGACGCTGCTG,2.04
20,CCGATTAACATCAGGGGGAAGCATGATGTTAATCGGGTCTTGATTCGCTTGACGCTGCTG,6.05
21,CCGATTAACATCATCAGGGAAAATGATGTTAATCGGGTCTTGATTCGCTTGACGCTGCTG,5.74
22,CCGATTAACATCACCGATTTCCCTGATGTTAATCGGGTCTTGATTCGCTTGACGCTGCTG,5.28
23,CCGATTAACATCAAAATTTCACCTGATGTTAATCGGGTCTTGATTCGCTTGACGCTGCTG,3.88
24,CCGATTAACATCACATATACCCCTGATGTTAATCGGGTCTTGATTCGCTTGACGCTGCTG,1.38
25,CCGATTAACATCAGGCTTTTCCCTGATGTTAATCGGGTCTTGATTCGCTTGACGCTGCTG,4.44
